# Results as given in PubChem BioAssay (NCATS).
# Where “and” joins values, the source holds several entries; their conditions need not be identical. Equal values may be shown once. Inconclusive results are not listed. Entries that show only a call come without a potency. Some structures have more than one record in an assay (separate samples or runs), and their calls can disagree. Calls of active or inactive are those of the source. Unless noted, calls come from the whole dose curve; as a rule, active = well fitted curve in the direction sought with a large enough effect; inconclusive = small, poorly fitted or top-dose-only effect, or another doubt; inactive = no such curve, though single readings can be large; an effect the other way counts as inactive or inconclusive.
# Tests used:
# [1] = target: Guanine nucleotide-binding protein G(i) subunit alpha-1 (Homo sapiens) (UniProt P63096); assay: qHTS Assay for Inhibitors of RGS12 GoLoco Motif Activity (Green Fluorophore) (AID 879);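 note: negative values mean loss of peptide binding seen as reduced polarization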
# Procedure, shortened: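 Fluorescence polarization assay: 50 nM Gαi1 with 10 nM FITC-labeled RGS12 GoLoco peptide in 10 mM Tris pH 7.5, 150 mM NaCl, 0.1 mM GDP, 0.05% NP40, 10 min at room temperature with compound.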
# [2] = target: Cytochrome P450 2C9 (Homo sapiens) (UniProt P11712); assay: qHTS Assay for Inhibitors and Substrates of Cytochrome P450 2C9 (AID 883); note: nearly all actives have a fitted effect of over 60% in size; note: potency is the fitted concentration of half-maximal effect
# Procedure, shortened: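 10nM CYP2C9 + 100uM Luciferin-H (=KM), 25mM KPO4; cpd 10 min 37C; NADPH regen, 60 min 37C; stop/detect with P450 Glo-Buffer 20 min; luminescence. Norm. to 57uM sulphaphenazole as full inhibition.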
# [3] = target: Cytochrome P450 3A4 (Homo sapiens) (UniProt P08684); assay: qHTS Assay for Inhibitors and Substrates of Cytochrome P450 3A4 (AID 884); note: series mostly up to about 57 µM; nearly all actives have a fitted effect of over 50% in size
# Procedure, shortened: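 20 nM human CYP3A4 with 25 uM Luciferin-PPXE (at KM) in 200 mM KPO4, preincubated 10 min with compound; NADPH regeneration started a 60 min RT reaction. Luciferin detected by luminescence, normalized to 57 uM ketoconazole as full inhibition.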
# [4] = target: Cytochrome P450 2D6 (Homo sapiens) (UniProt P10635); assay: qHTS Assay for Inhibitors and Substrates of Cytochrome P450 2D6 (AID 891); note: nearly all actives have a fitted effect of over 60% in size; note: potency is the fitted concentration of half-maximal effect
# Procedure, shortened: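 Human CYP2D6 (5 nM) with 30 uM Luciferin-ME EGE (at Km) in 100 mM KPO4, compound preincubated 10 min, then NADPH regeneration system for 60 min at room temperature. Luciferin read by luminescence; normalized to 1.43 uM quinidine.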
# [5] = target: Cytochrome P450 2C19 (Homo sapiens) (UniProt P33261); assay: qHTS Assay for Inhibitors and Substrates of Cytochrome P450 2C19 (AID 899); note: nearly all actives have a fitted effect of over 60% in size; note: potency is the fitted concentration of half-maximal effect
# Procedure, shortened: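 Luminescent read-out of luciferin formed from Luciferin-H EGE (10uM, equal to KM). Enzyme 5nM in 50mM KPO4; compound added, 10 min at 37C, then NADPH regenerating system for 60 min at 37C. Full inhibition defined by 57uM ketoconazole.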
# [6] = qHTS Assay for Identification of Small Molecule Antagonists for NFkB Signaling Pathway (AID 895; active = well fitted inhibition curve with a large enough effect in the signal ratio, with a control signal flat, not every such curve was filed as active; the % refers to the signal ratio; note: potency is the fitted concentration of half-maximal effect)
# Procedure, shortened: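 ME-180 NFkB-bla cells (beta-lactamase under NFkB response element), plated overnight, treated with compound then 10 pM TNF alpha (about EC50) for 5 hrs at 37 C. LiveBLAzer FRET read at 460/530 nm emission, 405 nm excitation.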
# [7] = Confirmation and Secondary Assay for Modulators of Hemoglobin Beta Chain Splicing at IVS2 654 locus (AID 910);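 note: HeLa cells stably carrying EGFP split by mutant beta-globin IVS2-654 intron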
# Procedure, shortened: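 HeLa cells stably expressing EGFP interrupted by β-globin IVS2-654 intron, seeded overnight in Opti-MEM/2% FCS, then treated 2 days at 37 °C. Restored splicing read as total peak GFP intensity per well by laser scanning cytometry (488 nm excitation, 500–520 nm emission); 500 nM antisense PNA as control.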
# [8] = Cellular Toxicity (caspase-3) N2a (AID 665);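 note: compound exposure lasted 16 h at 37 °C before readout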
# Procedure, shortened: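 N2a cells, 1500/well, 5 h settle at 37 °C; cpd 16 h, 37 °C; Caspase-Glo 3/7, 1 h RT; luminescence. Norm: DMSO = 0, 10 uM staurosporine = 100%. AC50, Hill fit.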
# [9] = Cellular Toxicity (caspase-3) NIH 3T3 (AID 666);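 note: caspase signal read after 16 h compound exposure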
# Procedure, shortened: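 Luminescence from aminoluciferin released by caspase-3/7 cleavage of a peptide substrate served as read-out. Mouse fibroblast NIH 3T3 cells were exposed to compounds over a concentration range for 16 hours, and AC50 values came from standard Hill modelling.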
# [10] = Cellular Toxicity (caspase-3) Renal Proximal Tubule (AID 667);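 note: cells exposed to compound for 16 hours at 37 °C before detection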
# Procedure, shortened: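 Primary rat proximal tubule cells, 1000/well, 5 h plating at 37 °C, then compound 16 h at 37 °C. Caspase-Glo 3/7 reagent, 1 h RT, luminescence. Normalized to DMSO (basal) and 10 uM staurosporine (100%); Hill-fit AC50.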
# Cytochrome P450 2C9 (Homo sapiens), sequence (P11712 whole entry, looked up): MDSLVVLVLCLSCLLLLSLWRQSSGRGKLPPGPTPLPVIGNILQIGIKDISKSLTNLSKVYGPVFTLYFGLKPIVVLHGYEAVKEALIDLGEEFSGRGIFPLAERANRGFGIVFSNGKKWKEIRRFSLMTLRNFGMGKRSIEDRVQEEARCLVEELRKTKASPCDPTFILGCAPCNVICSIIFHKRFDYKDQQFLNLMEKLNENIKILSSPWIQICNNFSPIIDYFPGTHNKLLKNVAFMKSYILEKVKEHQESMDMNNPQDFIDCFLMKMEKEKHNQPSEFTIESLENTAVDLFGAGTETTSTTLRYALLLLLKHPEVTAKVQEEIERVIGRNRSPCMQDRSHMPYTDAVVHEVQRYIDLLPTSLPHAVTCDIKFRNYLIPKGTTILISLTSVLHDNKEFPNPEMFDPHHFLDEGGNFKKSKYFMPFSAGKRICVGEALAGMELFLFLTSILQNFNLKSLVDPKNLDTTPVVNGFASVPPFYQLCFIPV
# Cytochrome P450 3A4 (Homo sapiens), sequence (P08684 whole entry, looked up): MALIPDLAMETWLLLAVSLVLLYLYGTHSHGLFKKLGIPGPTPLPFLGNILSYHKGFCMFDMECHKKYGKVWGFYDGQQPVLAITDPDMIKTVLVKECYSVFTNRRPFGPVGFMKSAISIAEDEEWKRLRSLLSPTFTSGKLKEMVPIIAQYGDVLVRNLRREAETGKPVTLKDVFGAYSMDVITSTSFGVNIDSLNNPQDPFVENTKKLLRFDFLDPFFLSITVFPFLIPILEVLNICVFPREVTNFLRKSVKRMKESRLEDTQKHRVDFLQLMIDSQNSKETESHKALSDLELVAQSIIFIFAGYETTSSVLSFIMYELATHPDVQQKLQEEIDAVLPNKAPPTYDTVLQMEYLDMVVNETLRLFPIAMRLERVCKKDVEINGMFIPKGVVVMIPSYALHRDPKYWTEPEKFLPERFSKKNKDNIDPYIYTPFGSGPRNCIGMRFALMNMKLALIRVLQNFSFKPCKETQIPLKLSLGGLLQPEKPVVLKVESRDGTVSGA
# Cytochrome P450 2C19 (Homo sapiens), sequence (P33261 whole entry, looked up): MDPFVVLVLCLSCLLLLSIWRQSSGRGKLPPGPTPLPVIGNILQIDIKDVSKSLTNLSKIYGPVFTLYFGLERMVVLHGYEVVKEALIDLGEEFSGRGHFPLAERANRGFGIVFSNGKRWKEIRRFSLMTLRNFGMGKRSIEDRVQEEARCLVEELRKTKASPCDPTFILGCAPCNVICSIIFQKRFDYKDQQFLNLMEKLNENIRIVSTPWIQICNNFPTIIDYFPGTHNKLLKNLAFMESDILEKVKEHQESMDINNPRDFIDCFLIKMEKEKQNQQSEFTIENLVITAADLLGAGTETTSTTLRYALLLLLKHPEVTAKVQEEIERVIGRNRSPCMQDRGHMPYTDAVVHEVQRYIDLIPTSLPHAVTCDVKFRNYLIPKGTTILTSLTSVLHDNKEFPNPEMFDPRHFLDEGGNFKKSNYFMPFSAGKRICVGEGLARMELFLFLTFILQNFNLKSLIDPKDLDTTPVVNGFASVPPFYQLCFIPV
# Cytochrome P450 2D6 (Homo sapiens), sequence (P10635 whole entry, looked up): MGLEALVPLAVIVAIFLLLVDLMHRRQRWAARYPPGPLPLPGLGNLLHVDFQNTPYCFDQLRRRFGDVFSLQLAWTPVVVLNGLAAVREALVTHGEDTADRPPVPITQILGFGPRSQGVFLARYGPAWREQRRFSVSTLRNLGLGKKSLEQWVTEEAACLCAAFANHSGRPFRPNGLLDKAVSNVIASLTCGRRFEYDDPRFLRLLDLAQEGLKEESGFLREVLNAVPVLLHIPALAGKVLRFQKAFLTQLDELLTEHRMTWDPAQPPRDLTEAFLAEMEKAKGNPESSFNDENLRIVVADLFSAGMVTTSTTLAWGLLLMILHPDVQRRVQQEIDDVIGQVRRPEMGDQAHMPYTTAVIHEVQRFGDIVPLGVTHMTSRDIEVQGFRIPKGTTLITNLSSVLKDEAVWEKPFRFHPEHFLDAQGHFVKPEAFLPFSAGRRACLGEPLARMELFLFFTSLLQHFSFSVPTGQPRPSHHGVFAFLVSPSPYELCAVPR
# Guanine nucleotide-binding protein G(i) subunit alpha-1 (Homo sapiens), sequence (P63096 whole entry, looked up): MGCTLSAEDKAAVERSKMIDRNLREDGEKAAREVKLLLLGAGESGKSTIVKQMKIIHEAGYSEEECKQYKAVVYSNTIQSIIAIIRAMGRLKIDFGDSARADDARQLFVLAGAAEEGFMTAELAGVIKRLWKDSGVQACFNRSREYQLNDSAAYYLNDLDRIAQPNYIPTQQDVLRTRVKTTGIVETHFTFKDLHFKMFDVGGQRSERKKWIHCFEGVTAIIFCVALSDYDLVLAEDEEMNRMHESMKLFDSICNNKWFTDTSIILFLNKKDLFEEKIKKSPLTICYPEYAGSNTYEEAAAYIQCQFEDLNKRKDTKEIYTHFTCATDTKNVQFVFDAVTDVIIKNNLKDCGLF
compound,measurement,setting,value
O=C(CCCN1CCC(O)(c2cccc(C(F)(F)F)c2)CC1)c1ccc(F)cc1,Potency,[1],inactive
O=C(O)CN(CCN(CC(=O)O)CC(=O)O)CCN(CC(=O)O)CC(=O)O,Potency,[1],inactive
CSc1ccc(C(=O)c2[nH]c(=O)[nH]c2C)cc1,Potency,[1],inactive
C[C@H](CS)C(=O)N1CCC[C@H]1C(=O)O,Potency,[1],inactive
same,Potency,[2],inactive
same,outcome,[3],inactive
same,Potency,[4],inactive
same,Potency,[5],inactive
CC(=O)Nc1nnc(S(N)(=O)=O)s1,Potency,[1],inactive
same,Potency,[2],inactive
same,outcome,[3],inactive
same,Potency,[4],inactive
same,Potency,[6],inactive
same,Potency,[5],inactive
same,outcome,[7],inactive
C(=C\c1ccccc1)/CN1CCN(C(c2ccccc2)c2ccccc2)CC1,Potency,[1],inactive
Cc1scc2c1N(C(=O)CN1CCN(C)CC1)c1ccccc1NC2=O,Potency,[1],inactive
same,Potency,[2],2.51 µM (active)
same,outcome,[3],inactive
same,Potency,[4],5.01 µM (active)
same,Potency,[5],inactive and 3.98 µM (active)
same,outcome,[7],inactive
CCOC(=O)c1cnc2c(cnn2CC)c1NN=C(C)C,Potency,[1],inactive
O=C(O)CP(=O)(O)O,Potency,[1],inactive
CCCCOCCOCCOCc1cc2c(cc1CCC)OCO2,outcome,[8],inactive
same,outcome,[9],inactive
same,outcome,[10],inactive
COCC(=O)O[C@]1(CCN(C)CCCc2nc3ccccc3[nH]2)CCc2cc(F)ccc2[C@@H]1C(C)C,Potency,[1],inactive
CCCCNC(=O)NS(=O)(=O)c1ccc(C)cc1,outcome,[8],inactive
same,outcome,[9],inactive
same,outcome,[10],inactive
same,Potency,[1],inactive
same,Potency,[4],inactive
same,Potency,[5],inactive
same,outcome,[7],inactive
O=C1CC2(CCCC2)CC(=O)N1CCCCN1CCN(c2ncccn2)CC1,Potency,[1],inactive
CN=C(NC#N)NCCSCc1nc[nH]c1C,outcome,[8],inactive
same,outcome,[9],inactive
same,outcome,[10],inactive
same,Potency,[1],inactive
same,Potency,[2],inactive
same,Potency,[4],inactive
same,Potency,[5],inactive
same,outcome,[7],inactive
C[N+](C)(C)CCOC(=O)CCC(=O)OCC[N+](C)(C)C,Potency,[1],inactive
COc1cc(C(=O)OCCCN2CCCN(CCCOC(=O)c3cc(OC)c(OC)c(OC)c3)CC2)cc(OC)c1OC,Potency,[1],inactive
NC(=Nc1ccccc1)Nc1ccccc1,outcome,[8],inactive
same,outcome,[9],inactive
same,outcome,[10],inactive
same,outcome,[3],inactive
NC(=O)N1c2ccccc2C=Cc2ccccc21,outcome,[8],inactive
same,outcome,[9],inactive
same,outcome,[10],inactive
same,Potency,[1],inactive
same,Potency,[2],inactive
same,outcome,[3],inactive
same,Potency,[4],inactive
same,Potency,[6],inactive
same,Potency,[5],inactive
same,outcome,[7],inactive
Nc1nc(N)c2nc(-c3ccccc3)c(N)nc2n1,outcome,[8],inactive
same,outcome,[9],inactive
same,outcome,[10],inactive
same,Potency,[1],inactive
same,outcome,[7],inactive
c1cc(CN2CCCCC2)cc(OCCCNc2nc3ccccc3s2)c1,Potency,[1],inactive
NCCCNCCSP(=O)(O)O,Potency,[1],inactive
C[C@]12C=CC(=O)C=C1CC[C@H]1[C@@H]3C[C@@H](O)[C@](O)(C(=O)CO)[C@@]3(C)C[C@H](O)[C@@]12F,Potency,[1],inactive
C[C@]12CCC(=O)C=C1CC[C@@H]1[C@@H]2CC[C@@]2(C)[C@H]1CC[C@]2(O)C(=O)CO,Potency,[1],inactive
CCN(CC)CCNC(=O)c1cc(S(C)(=O)=O)ccc1OC,Potency,[1],inactive
same,Potency,[2],inactive
same,outcome,[3],inactive
same,Potency,[6],inactive
same,outcome,[7],inactive
O=c1[nH]c(=O)n([C@H]2C[C@H](O)[C@@H](CO)O2)cc1Br,outcome,[8],inactive
same,outcome,[9],inactive
same,outcome,[10],inactive
same,Potency,[1],inactive
same,outcome,[3],inactive
same,Potency,[6],inactive
COC(=O)[C@@H](N)Cc1ccc(O)c(O)c1,Potency,[1],inactive
OCCN1CCN(CCCN2c3ccccc3C=Cc3ccccc32)CC1,Potency,[1],inactive
C[N+](C)(C)CCCCCCCCCC[N+](C)(C)C,Potency,[1],inactive
CCc1c(C)[nH]c2c1C(=O)C(CN1CCOCC1)CC2 (configuration not stated),Potency,[1],inactive
COc1ccc(CN(CCN(C)C)c2ccccn2)cc1,outcome,[8],inactive
same,outcome,[9],inactive
same,outcome,[10],inactive
same,Potency,[1],inactive
same,Potency,[4],501 nM (active) and 126 nM (active)
same,outcome,[7],inactive
COc1cc(Cc2cnc(N)nc2N)cc(OC)c1OC,outcome,[8],inactive
same,outcome,[9],inactive
same,outcome,[10],inactive
same,Potency,[1],inactive
same,outcome,[7],inactive
COC(=O)[C@H]1[C@H]2C[C@@H]3c4[nH]c5cc(OC)ccc5c4CCN3C[C@H]2C[C@@H](OC(=O)c2cc(OC)c(OC)c(OC)c2)[C@@H]1OC,outcome,[8],inactive
same,outcome,[9],inactive
same,outcome,[10],inactive
same,Potency,[1],inactive
Nc1ncn([C@@H]2O[C@H](CO)[C@@H](O)[C@H]2O)c(=O)n1,outcome,[8],inactive
same,outcome,[9],inactive
same,outcome,[10],inactive
same,Potency,[1],inactive
same,outcome,[7],inactive
CCNC(=O)N1CCN(CCCC(c2ccc(F)cc2)c2ccc(F)cc2)CC1,Potency,[1],inactive
CCN1CCc2nc(N)oc2CC1,Potency,[1],inactive
Cc1nc2sccn2c(=O)c1CCN1CCC(=C(c2ccc(F)cc2)c2ccc(F)cc2)CC1,Potency,[1],inactive
same,Potency,[4],10 µM (active)
same,Potency,[6],5.01 µM (active)
CN(C)CCCN1c2ccccc2Sc2ccc(C(F)(F)F)cc21,Potency,[1],inactive
same,Potency,[4],794 nM (active) and 398 nM (active)
same,outcome,[7],inactive
